From PubChem BioAssay (Tox21)
Several values for one entry are separate records, joined by “and”; a condition that tells them apart may be missing. Equal entries are not always repeated. Records with an inconclusive call do not appear. A call without a number means that no potency is given here. Some compounds were tested as several samples or in several runs, with calls that do not always agree. Activity calls are given as the source filed them. The call rests on the fitted dose curve; in most records, active means well fitted curve in the direction sought with a large enough effect in the repeat runs; inconclusive means weak or mixed curves; inactive means no such curve, though single readings can be large; an effect the other way counts as inactive or inconclusive.

What was measured:
[1] = qHTS assay to identify small molecule antagonists of the glucocorticoid receptor (GR) signaling pathway - cell viability counter screen (AID 720693); further: nearly all actives have a fitted effect of over 55% in size
[2] = qHTS assay for identifying genotoxic compounds that show differential cytotoxicity against isogenic chicken DT40 cell lines with known DNA damage response pathways - wild type cell line (AID 743012); further: nearly all actives have a fitted effect of over 60% in size; further: potency means the concentration at half of the fitted maximal effect
In short: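 First, wild type DT40 cells were plated at 300 per well and equilibrated about 0.5 h at 37 C/5% CO2. Next, compounds in DMSO were added and exposure lasted 40 h. Finally, CellTiter-Glo was added for 30 min at room temperature and luminescence recorded.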

[3] = qHTS assay for identifying genotoxic compounds that show differential cytotoxicity against isogenic chicken DT40 cell lines with known DNA damage response pathways - Rad54/Ku70 mutant cell line (AID 743015); further: nearly all actives have a fitted effect of over 60% in size; further: potency means the concentration at half of the fitted maximal effect
[4] = qHTS assay to identify small molecule antagonists of the androgen receptor (AR) signaling pathway - cell viability counter screen (AID 743033; further: nearly all actives have a fitted effect of over 45% in size)
[5] = qHTS assay to identify small molecule antagonists of the androgen receptor (AR) signaling pathway using the MDA cell line - cell viability counter screen (AID 743041; further: nearly all actives have a fitted effect of over 45% in size)
In short: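 Viability counter screen run alongside the AR antagonist reporter: cells seeded 5 h before compound, R1881 added, 16 h incubation at 37C without CO2, fluorescent CellTiter-Fluor signal quantified.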

[6] = qHTS assay for identifying genotoxic compounds that show differential cytotoxicity against isogenic chicken DT40 cell lines with known DNA damage response pathways - Rev3 mutant cell line (AID 743014); further: potency means the concentration at half of the fitted maximal effect; nearly all actives have a fitted effect of over 55% in size

Which Potency [1] does the source give for CCCCCCC(=O)O here?
Its Potency is “inactive”.

And the Potency [2]?
Its Potency is “inactive”.

What about the Potency [3] of the same molecule?
The Potency was “inactive”.

What about the Potency [4] of the same molecule?
The Potency was “inactive”.

And the Potency [5]?
Its Potency is “inactive”.

Which results are given for COc1ccccc1[N+](=O)[O-]?
Potency [1]: inactive; Potency [2]: inactive; Potency [3]: inactive; Potency [4]: inactive; Potency [5]: inactive

For Brc1ccc(Oc2ccc(Br)cc2)cc1, which Potency [1] is on record?
The Potency was “inactive”.

What about the Potency [2] of the same molecule?
The Potency was “inactive”.

And the Potency [3]?
The Potency was “inactive”.

What about the Potency [4] of the same molecule?
Its Potency is “inactive”.

And the Potency [5]?
Its Potency is “inactive”.

Which results are given for COc1ccc(N)c(OC)c1?
Potency [1]: inactive; Potency [2]: inactive; Potency [3]: inactive; Potency [4]: inactive; Potency [5]: inactive

With CCOC(=O)CC(=O)OCC as the molecule, how does the Potency [1] read?
Its Potency is “inactive”.

And the Potency [2]?
Its Potency is “inactive”.

What about the Potency [3] of the same molecule?
Its Potency is “inactive”.

And the Potency [4]?
The Potency was “inactive”.

And the Potency [5]?
The Potency was “inactive”.

With CCCCCCCCCCCC(=O)N(C)CC(=O)O as the molecule, how does the Potency [1] read?
Its Potency is “inactive”.

And the Potency [3]?
Its Potency is 66.4 µM (active).

What about the activity change, negative = cytotoxicity [3] of the same molecule?
The activity change, negative = cytotoxicity was -12.4% [at 8.55 µM] (inactive).

And the activity change, negative = cytotoxicity [4]?
Its activity change, negative = cytotoxicity is 1.79% [at 7.04 µM] (inactive).

What about the Potency [5] of the same molecule?
Its Potency is “inactive”.

Which results are given for O=c1c(O)c(-c2ccc(O)c(O)c2)oc2cc(O)cc(O)c12?
Potency [1]: inactive; Potency [6]: 54.5 µM (active) and 27.5 µM (active) and 61.1 µM (active); Potency [3]: 30.7 µM (active) and 24.5 µM (active) and 61.1 µM (active); Potency [4]: inactive; Potency [5]: inactive

Which results are given for O=C(NCC1CCCCN1)c1cc(OCC(F)(F)F)ccc1OCC(F)(F)F (centres undefined)?
Potency [1]: inactive; Potency [2]: 29.8 µM (active) and inactive; Potency [4]: inactive; Potency [5]: inactive

Which Potency [1] does the source give for NC1CCCCC1N (centres undefined) here?
The Potency was “inactive”.

And the Potency [2]?
The Potency was “inactive”.

What about the Potency [3] of the same molecule?
The Potency was “inactive”.

What about the Potency [4] of the same molecule?
The Potency was “inactive”.

And the Potency [5]?
Its Potency is “inactive”.

For Cc1ccc([N+](=O)[O-])cc1N, which Potency [1] is on record?
The Potency was “inactive”.

And the Potency [2]?
Its Potency is “inactive”.

And the Potency [3]?
Its Potency is “inactive”.

What about the Potency [4] of the same molecule?
The Potency was “inactive”.

What about the Potency [5] of the same molecule?
Its Potency is “inactive”.

For Oc1ccc(Cc2ccccc2O)cc1, which Potency [1] is on record?
The Potency was “inactive”.

And the Potency [2]?
Its Potency is “inactive”.

And the Potency [3]?
Its Potency is “inactive”.

And the Potency [4]?
Its Potency is “inactive”.

What about the Potency [5] of the same molecule?
Its Potency is “inactive”.

Which Potency [1] does the source give for Cc1ccc(C)c(S(=O)(=O)O)c1 here?
Its Potency is “inactive”.

And the Potency [2]?
Its Potency is “inactive”.

And the Potency [3]?
Its Potency is “inactive”.

What about the Potency [4] of the same molecule?
Its Potency is “inactive”.

What about the Potency [5] of the same molecule?
Its Potency is “inactive”.

For OCc1ccc(Cl)cc1Cl, which Potency [1] is on record?
Its Potency is “inactive”.

What about the Potency [2] of the same molecule?
The Potency was “inactive”.

And the Potency [3]?
The Potency was “inactive”.

What about the Potency [4] of the same molecule?
The Potency was “inactive”.

And the Potency [5]?
The Potency was “inactive”.

For COC(=O)OC, which Potency [1] is on record?
Its Potency is “inactive”.

What about the Potency [2] of the same molecule?
Its Potency is “inactive”.

And the Potency [3]?
The Potency was “inactive”.

What about the Potency [4] of the same molecule?
Its Potency is “inactive”.

What about the Potency [5] of the same molecule?
Its Potency is “inactive”.

Which results are given for N[C@@H](Cc1cc(I)c(Oc2ccc(O)c(I)c2)c(I)c1)C(=O)O?
Potency [1]: inactive; Potency [2]: 29.8 µM (active) and inactive; Potency [3]: inactive; Potency [4]: inactive; Potency [5]: inactive

Which results are given for O=C1CCCCCCCCCCC1?
Potency [1]: inactive; Potency [2]: inactive; Potency [3]: inactive; Potency [4]: inactive; Potency [5]: inactive

Which Potency [1] does the source give for C=C(CC(=O)O)C(=O)O here?
Its Potency is “inactive”.

What about the Potency [2] of the same molecule?
Its Potency is “inactive”.

What about the Potency [3] of the same molecule?
Its Potency is “inactive”.

What about the Potency [4] of the same molecule?
The Potency was “inactive”.

And the Potency [5]?
The Potency was “inactive”.

For C=CC(=O)NCOCCCC, which Potency [1] is on record?
The Potency was “inactive”.

What about the Potency [2] of the same molecule?
The Potency was “inactive”.

And the Potency [3]?
Its Potency is “inactive”.

And the Potency [4]?
The Potency was “inactive”.

What about the Potency [5] of the same molecule?
Its Potency is “inactive”.

For O=C1O[C@H]([C@H](O)CO)C(O)=C1O, which Potency [1] is on record?
The Potency was “inactive”.

What about the Potency [2] of the same molecule?
The Potency was “inactive”.

What about the Potency [3] of the same molecule?
The Potency was “inactive”.

What about the Potency [4] of the same molecule?
The Potency was “inactive”.

And the Potency [5]?
The Potency was “inactive”.
